The whole screen tested about 94,000 compounds, of which about 2,100 (2.2%) were called active. Rule as the data show it: active = activity change below about -80%; inconclusive = no clear call, values can overlap the other calls; inactive = above that. This excerpt belongs to a sample that is enriched for actives.
Assay: Dd2 malaria parasite growth inhibition – SYBR Green fluorescence, single dose replicates, primary screen (AID 1159554)
Details: P. falciparum Dd2 growth, 72 h, at 10 µM, hits give low values

Row | Structure (SMILES) | activity change
1 | COc1ccc(NC(=O)Nc2ccc3c(c2)C(=O)N([C@H](C)CO)C[C@H](C)[C@@H](CN(C)C(=O)Nc2ccc(OC)cc2)OCCCC[C@H](C)O3)cc1 | -22.2% (inactive)
2 | O=S(=O)(NC[C@H]1[C@@H](c2ccccc2)[C@@H](CO)N1CC1CC1)c1ccccc1 | 10.7% (inactive)
3 | C[C@@H]1CN([C@H](C)CO)C(=O)Cc2cc(NC(=O)Nc3ccccc3)ccc2O[C@@H]1CN(C)Cc1ccc(C(F)(F)F)cc1 | 2.2% (inactive)
4 | C[C@H]1CN([C@@H](C)CO)S(=O)(=O)c2ccc(C#CCN(C)C)cc2O[C@H]1CN(C)C(=O)c1ccccc1F | -28.9% (inactive)
5 | CC(=O)N(C)C[C@@H]1Oc2cc(C#Cc3ccccc3F)ccc2S(=O)(=O)N([C@@H](C)CO)C[C@@H]1C | -36.8% (inactive)
6 | C[C@H](CO)N1C[C@H](C)[C@@H](CN(C)S(=O)(=O)c2ccc([N+](=O)[O-])cc2)OCc2ccccc2-c2c(n(C)c3ccccc23)C1=O | -84.4% (active)
7 | CCCc1cn(CC[C@H]2CC[C@@H](NC(=O)C3CCOCC3)[C@@H](CO)O2)nn1 | -3.07% (inactive)
8 | COc1ccc2c3c([nH]c2c1)[C@@H](CO)N(C(=O)CN1CCOCC1)CC31CCN(C)CC1 | 27% (inactive)
9 | COc1ccc(-c2cnc3c(c2)C(=O)N([C@H](C)CO)C[C@@H](C)[C@H](CN(C)C(=O)Cc2ccncc2)O3)cc1 | -84.6% (active)
10 | CCc1sc(N2[C@@H](C#N)[C@@H](c3ccccc3-c3ccccc3)[C@@H]2CO)nc1C | -83.4% (active)
11 | CCCC(=O)Nc1ccc2c(c1)C(=O)N(C)C[C@H](OC)[C@H](C)CN(CCc1ccccc1)[C@H](C)CO2 | -14.1% (inactive)
12 | CNC[C@H]1OCCCC[C@H](C)Oc2ccc(NC(=O)Nc3ccc(C(F)(F)F)cc3)cc2C(=O)N([C@H](C)CO)C[C@@H]1C | -14.8% (inactive)
13 | CO[C@H]1CN(C)C(=O)c2cc(NC(=O)c3nc4ccccc4s3)ccc2OC[C@H](C)N(Cc2cccnc2)C[C@@H]1C | -15.4% (inactive)
14 | C[C@H](O)C#Cc1ccc2c(c1)O[C@@H](CN(C)C(=O)C1CC1)[C@H](C)CN([C@H](C)CO)S2(=O)=O | 2.01% (inactive)
15 | CNC(=O)C[C@@H]1CC[C@@H]2[C@@H](COc3ccc(NC(=O)c4ccc5c(c4)OCO5)cc3C(=O)N2C)O1 | -13.2% (inactive)
16 | CN1C(=O)c2cc(NC(=O)C3CCOCC3)ccc2OC[C@@H]2O[C@@H](CC(=O)NCC3CC3)CC[C@@H]21 | 6.17% (inactive)
17 | COc1ccc2c3c([nH]c2c1)[C@H](CO)N(Cc1ccccc1OC)CC31CCN(S(=O)(=O)c2ccccc2)CC1 | -79.1% (inactive)
18 | C[C@H](CO)N1C[C@H](C)[C@@H](CN(C)C(=O)C2CC2)Oc2cc(-c3cccc(C#N)c3)ccc2S1(=O)=O | -26.1% (inactive)
19 | COc1cccc(NC(=O)C[C@@H]2CC[C@@H]3[C@H](COc4ccc(NC(=O)C5CCOCC5)cc4C(=O)N3C)O2)c1 | 11.1% (inactive)

Row | Structure (SMILES) | activity change
20 | CCCC(=O)Nc1ccc2c(c1)OC[C@@H](C)N(Cc1ccccc1F)C[C@@H](C)[C@H](OC)CN(C)C2=O | -88.8% (active)
21 | COc1ccc(CN(C)C[C@@H]2OCCCC[C@@H](C)Oc3ccc(NC(=O)Nc4ccc(OC)cc4)cc3C(=O)N([C@@H](C)CO)C[C@@H]2C)cc1 | -76.5% (inactive)
22 | COc1ccc(NC(=O)N(C)C[C@@H]2Oc3ncc(-c4ccc(C#N)cc4)cc3C(=O)N([C@@H](C)CO)C[C@H]2C)cc1 | 34.7% (inactive)
23 | C[C@@H]1CN([C@@H](C)CO)C(=O)c2cc(NS(=O)(=O)c3cccs3)ccc2O[C@@H](C)CCCCO[C@@H]1CN(C)C(=O)NC1CCCCC1 | -14% (inactive)
24 | COc1ccc2c3c([nH]c2c1)[C@@H](CO)N(Cc1ccc2c(c1)OCO2)CC31CN(C(=O)Nc2c(C)noc2C)C1 | -13.6% (inactive)
25 | C[C@H]1CN([C@@H](C)CO)C(=O)c2ccccc2-c2ccccc2CO[C@H]1CN(C)Cc1ccc(-c2ccccc2)cc1 | -88.6% (active)
26 | C[C@@H]1CN([C@@H](C)CO)C(=O)c2cccc(NC(=O)CCCCCC(=O)Nc3ccccc3N)c2O[C@H]1CN(C)C(=O)Nc1cccc2ccccc12 | -86.4% (active)
27 | C[C@H]1CN([C@@H](C)CO)C(=O)Cc2cc(NS(=O)(=O)c3ccccc3)ccc2O[C@@H]1CN(C)Cc1ccc(C(=O)Nc2ccccc2N)cc1 | -81.4% (active)
28 | CCCN(C)C[C@H]1OCCCC[C@H](C)Oc2ccc(NS(=O)(=O)c3ccc(C)cc3)cc2C(=O)N([C@@H](C)CO)C[C@H]1C | -65.3% (inactive)
29 | O=C(C1CCCC1)N1[C@@H](CO)[C@@H](c2ccccc2)C12CN(Cc1ccc(F)cc1)C2 | -28% (inactive)
30 | O=C(C[C@@H]1CC[C@@H](NS(=O)(=O)c2ccc(F)cc2)[C@@H](CO)O1)NCCc1ccncc1 | 23.4% (inactive)
31 | CCS(=O)(=O)N1CCC2(CC1)CN(Cc1ccc3c(c1)OCO3)[C@H](CO)c1[nH]c3cc(OC)ccc3c12 | -89.1% (active)
32 | Cc1nc(N2[C@H](CO)[C@H](c3ccccc3)[C@H]2CNCC2CCCCC2)sc1C | -96.4% (active)
33 | Cc1nc(N2[C@H](CO)[C@H](c3ccccc3)[C@H]2CNCC2CCC2)sc1C | -89.7% (active)
34 | CC(C)(C)[S@@](=O)N1Cc2cc(C(=O)O)nc(-c3cccc(-c4cccc(F)c4)c3)c2[C@H]1CCO | 41.4% (inactive)
35 | COc1ccc2c3c(n(C)c2c1)[C@H](CO)N(C(=O)Nc1c(C)noc1C)CC31CN(CC2CC2)C1 | -7.59% (inactive)
36 | CCCNC(=O)N1CC2(C1)CN(Cc1cccc(F)c1)[C@@H](CO)c1[nH]c3cc(OC)ccc3c12 | -63.2% (inactive)
37 | O=C(Nc1ccccc1F)N1C[C@H]2[C@@H](c3ccccc31)[C@@H](CO)N2C(=O)Cc1cccnc1 | 13.8% (inactive)
38 | COc1ccc(S(=O)(=O)Nc2ccc3c(c2)CC(=O)N([C@@H](C)CO)C[C@@H](C)[C@@H](CN(C)Cc2ccc(C(=O)Nc4ccccc4N)cc2)O3)cc1 | -80.3% (active)

Row | Structure (SMILES) | activity change
39 | C[C@H](CO)N1C[C@H](C)[C@H](CN(C)C(=O)C2CC2)Oc2ncc(C#Cc3ccccc3)cc2C1=O | -17.2% (inactive)
40 | COc1cccc(C#Cc2ccc([C@H]3[C@@H](CO)N(C(=O)c4ccccn4)[C@H]3C#N)cc2)c1 | -92% (active)
41 | O=C(C1CCC1)N1CC[C@@H]2[C@H]1c1cc(C#Cc3ccc(F)cc3)ccc1N[C@@H]2CO | -70.8% (inactive)
42 | COc1cccc(C#Cc2ccc3c(c2)[C@H]2[C@H](CCN2C(=O)CC2CC2)[C@H](CO)N3)c1 | -67.1% (inactive)
43 | COc1ccc(-c2cnc3c(c2)C(=O)N([C@@H](C)CO)C[C@H](C)[C@H](CN(C)C(=O)Cc2cccnc2)O3)cc1 | -2.15% (inactive)
44 | COc1ccc(NC(=O)N(C)C[C@H]2OCCCC[C@H](C)Oc3ccc(NC(=O)Nc4ccc(C(F)(F)F)cc4)cc3C(=O)N([C@@H](C)CO)C[C@@H]2C)cc1 | -39.3% (inactive)
45 | C[C@@H]1CN([C@H](C)CO)S(=O)(=O)c2ccc(/C=C/c3ccccc3)cc2O[C@@H]1CN(C)Cc1ccccc1 | -19.9% (inactive)
46 | C[C@@H]1CN([C@@H](C)CO)C(=O)Cc2cc(NC(=O)C3CCCCC3)ccc2O[C@@H]1CN(C)Cc1ccc(-c2ccccc2)cc1 | -20.2% (inactive)
47 | C[C@@H]1CCCCO[C@@H](CN(C)C(=O)Nc2cccc3ccccc23)[C@H](C)CN([C@@H](C)CO)C(=O)c2cc(NS(=O)(=O)c3ccccc3)ccc2O1 | -2.21% (inactive)
48 | COc1ccc(NC(=O)Nc2ccc3c(c2)C(=O)N([C@H](C)CO)C[C@@H](C)[C@H](CN(C)C(=O)Nc2ccc(C(F)(F)F)cc2)OCCCC[C@@H](C)O3)cc1 | -69% (inactive)
49 | C[C@@H]1CCCCO[C@@H](CN(C)C(=O)NC2CCCCC2)[C@H](C)CN([C@@H](C)CO)C(=O)c2cc(NC(=O)Nc3ccc(F)cc3)ccc2O1 | 7.58% (inactive)
50 | C[C@H](CO)N1C[C@H](C)[C@@H](CN(C)S(C)(=O)=O)Oc2c(NC(=O)c3ccc(-c4nccs4)cc3)cccc2C1=O | -4.15% (inactive)
51 | CC(C)NC(=O)Nc1ccc2c(c1)CC(=O)N([C@@H](C)CO)C[C@@H](C)[C@H](CN(C)CC1CC1)O2 | 1.75% (inactive)
52 | COc1ccc2c3c(n(C)c2c1)[C@H](CO)N(Cc1ccccc1Cl)CC31CN(C(=O)CN(C)C)C1 | -83.6% (active)
53 | CNC[C@@H]1Oc2cc(C#Cc3ccc(F)cc3)ccc2S(=O)(=O)N([C@@H](C)CO)C[C@H]1C | -62.7% (inactive)
54 | C[C@@H]1CN([C@@H](C)CO)S(=O)(=O)c2ccc(C#CC(C)(C)O)cc2O[C@H]1CN(C)C(=O)CN(C)C | 31.6% (inactive)
55 | COc1ccc(NC(=O)N(C)C[C@H]2Oc3cc(C#CCN(C)C)ccc3S(=O)(=O)N([C@@H](C)CO)C[C@@H]2C)cc1 | 7.25% (inactive)
56 | O=C(Nc1ccc(F)cc1)N[C@H]1CC[C@H](CCn2cc(C3(O)CCCC3)nn2)O[C@@H]1CO | -25.8% (inactive)
